15 molecules from PubChem BioAssay (NCI) can be followed below.

The panel holds about 83,000 compounds, 20% with a hit somewhere; the sample as a whole holds those more often.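 In brief: 96-well plates, 48 h treatment, single concentration, percent growth endpoint.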 Values without a mark were called inactive. The source made the active and inactive calls. How the source made its calls: active means growth percent below 10; inactive means the rest.

Common to all, as to assay: NCI-60 one-dose screen, 48 h (100 = growth as untreated, 0 = no growth, -100 = all killed)
Settings in all cases: 10 µM unless noted

Test [1] concerns DU-145 prostate.
For test [2], the system named is K-562 leukemia.
Test [3] concerns MALME-3M melanoma.
Test [4] concerns MDA-MB-231 breast.
The test system of test [5] is RXF 393 renal.
Test [6] relates to SF-268 CNS.
Test [7] relates to SF-295 CNS.
Test [8] has as its system SF-539 CNS.
Test [9] deals with UACC-257 melanoma.
The test system of test [10] is M14 melanoma.
Test [11] has as its system HCT-15 colon.
The subject of test [12] is HT29 colon.
The subject of test [13] is SNB-75 CNS.
In test [14] the test system is SNB-19 CNS.
Test [15] has as its system U251 CNS.
Test [16] concerns PC-3 prostate.
In test [17] the test system is SK-MEL-5 melanoma.
In test [18] the test system is UACC-62 melanoma.
The test system of test [19] is LOX IMVI melanoma.
Test [20] relates to SK-MEL-28 melanoma.

On to `O=C(c1ccncc1)N1N=C(c2ccc(Cl)cc2)C[C@H]1c1cn(-c2ccccc2)nc1-c1ccccc1`, for which the growth was 99.8% in [1]; 90.5% in test [2]; 108% in test [3]; 69.6% in [4]; 87.6% in [5]; 89.4% in [6]. Also, the growth is 78.8% in test [7]; 81.2% in test [8]; 89.6% in test [9]; 107% in test [10]; 82.4% in test [11]; 104% in [12]. For the same molecule, the growth in [13] is 72.7%; in test [14], 88.6%; in test [15] it was 61.1%; in test [16], 79.5%; in test [17], 90.7%; in test [18], 91.7%. The growth in test [19] was 79.9%; in test [20], 96%.
Take `O=CN1N=C(c2cccc(Nc3ccnc4cc(Cl)ccc34)c2)CC1c1ccccc1` (stereo not given): the growth is 6.74% (active) in test [1]; 18.3% in test [2]; 53.2% in test [3]; 7.27% (active) in test [4]; -5.98% (active) in test [5]; 36.9% in test [6]. In addition, the growth is 2.56% (active) in test [7]; -7.47% (active) in test [8]; 66.9% in test [9]; 23.6% in test [10]; 19.6% in test [11]; -2% (active) in test [12]. The growth was -9.35% (active) in [13]; 40.3% in test [14]; 16.9% in test [15]; 24.2% in test [16]; 17.9% in test [17]; 34.7% in test [18]. In addition, the growth in test [19] was 20.6%; in [20] it was 49.5%.
On to `C[PH+](c1nc2ccccc2nc1[PH+](C)C(C)(C)C)C(C)(C)C.C[PH+](c1nc2ccccc2nc1[PH+](C)C(C)(C)C)C(C)(C)C.[Au+].[Cl-]` (stereo not given), for which the growth is -99.5% (active) in test [1]; 1.72% (active) in [2]; -67.1% (active) in test [3]; -90.3% (active) in [4]; -87.9% (active) in test [5]; -91% (active) in [6]. Moreover, the growth in [7] was -88% (active); in [8], -91.6% (active); in test [9], -88.3% (active); in test [10], -100% (active); in test [11], -80.9% (active); in test [12], -100% (active). Moreover, the growth in [13] is -98.4% (active); in test [14], -100% (active); in test [15], -86.8% (active); in [16], -83.9% (active); in test [17] it was -100% (active); in [18], -79.5% (active). Further, the results for the growth in test [19] and in [20] were -85.5% (active) and -85% (active), respectively.
`O=C1Nc2ccc(C(=O)O)cc2/C1=N/c1nnc(Sc2ccccc2)s1`: the growth is 110% in [1]; 96.2% in test [2]; 113% in test [3]; 106% in [4]; 117% in test [5]; 96.4% in [6]. Besides, the growth in test [7] is 102%; in test [8] it was 96.8%; in test [9], 107%; in test [10] it was 104%; in [11], 104%; in [12] it was 115%. The growth in [13] is 94.2%; in [14] it was 102%; in [15], 98%; in [16], 104%; in test [17], 104%; in test [18], 99%. Further, the growth was 96.3% in [19] and 112% in [20].
Take `OCCn1cc(-c2nc(-c3c[nH]c4ncccc34)cs2)c2ccccc21`: the growth in test [1] is 93.5%; in test [2], 54.2%; in test [3], 115%; in test [4], 66.4%; in test [5] it was 82.4%; in test [6] it was 84.1%. Besides, the growth in test [7] was 81.1%; in test [8] it was 88.5%; in test [9], 93.1%; in [10] it was 97.7%; in test [11], 55.9%; in test [12] it was 95%. In addition, the growth is 55.2% in [13]; 88.1% in test [14]; 78.9% in test [15]; 61.8% in test [16]; 77.5% in test [17]; 69.9% in [18]. The growth was 77.7% in test [19] and 104% in test [20].
In the case of `CC(=O)Oc1ccc(N2C(=O)C(Cl)=C(Nc3cccc(C(F)(F)F)c3)C2=O)cc1`, the growth was 101% in test [1]; 90.4% in test [2]; 102% in [3]; 95.3% in test [4]; 87% in [5]; 94.3% in [6]. For the same molecule, the growth in test [7] is 102%; in test [8], 96.5%; in test [9] it was 97.1%; in [10], 105%; in [11] it was 84%; in test [12], 104%. The growth is 95.1% in test [13]; 93% in [14]; 97.4% in test [15]; 96.3% in test [16]; 105% in test [17]; 87.8% in test [18]. In addition, the growth was 88.7% in test [19] and 101% in [20].
Take `CCN(C)S(=O)(=O)Nc1cccc(Nc2ncnc3cc(NC(=O)CCl)ccc23)c1Cl`: the growth in test [1] was -49.8% (active); in test [2] it was 4.5% (active); in [3], -51.7% (active); in test [4] it was -38.4% (active); in test [5], -11.9% (active); in [6], 7.08% (active). The growth in [7] is 15.3%; in test [8], -40.3% (active); in test [9] it was 34.4%; in test [10] it was 15.1%; in test [11], -12.3% (active); in [12], -56.9% (active). The growth in [13] was 6.04% (active); in test [14], 16.7%; in test [15], -77.4% (active); in [16], 0.153% (active); in test [17] it was -83.6% (active); in test [18] it was -22.5% (active). Further, the growth in test [19] is -79% (active); in test [20], 28.8%.
Consider `C=CCn1c(SCC(=O)Nc2ccc(C(=O)/C=C/c3ccc(Cl)cc3)cc2)nnc1-c1ccc(Br)cc1`, for which the growth is 75.3% in test [1]; 61% in test [2]; 97.6% in test [3]; 81.2% in test [4]; 74.8% in test [5]; 73.6% in test [6]. Also, the growth was 96.8% in [7]; 90.3% in [8]; 92.3% in test [9]; 89.7% in test [10]; 81.2% in test [11]; 67.5% in test [12]. Further, the growth was 75.6% in [13]; 77.8% in test [14]; 79.5% in [15]; 68% in test [16]; 82.7% in test [17]; 71% in test [18]. The growth in test [19] was 77.7%; in test [20], 105%.
In the case of `CC(=O)n1nc(C(=O)OC(C)(C)c2ccccc2)c2ccccc21`, the growth in test [1] was 111%; in test [2], 97%; in test [3], 105%; in [4] it was 85.4%; in [5], 92.2%; in [6] it was 99.2%. Further, the growth in test [7] was 93.1%; in test [8], 97.7%; in test [9], 89.5%; in test [10] it was 96.4%; in [11], 101%; in test [12], 97.5%. Further, the growth in test [13] is 80.8%; in [14], 95.7%; in [15], 98.6%; in test [16], 92.3%; in test [17], 96.9%; in test [18], 93%. Further, the growth in [19] was 91.2%; in test [20], 90.4%.
For the molecule `Cc1ccc(CNc2ccc3nc(CCC4CCCCC4)[nH]c3c2)cc1`, the growth in test [1] was 71.8%; in test [2], 5.06% (active); in test [3], 22.4%; in test [4], 53.1%; in test [5], 36.2%; in test [6], 71.2%. For the same molecule, the growth is 61.1% in [7]; 64.6% in test [8]; 66.8% in test [9]; 37.4% in [10]; 12.7% in test [11]; 9.91% (active) in [12]. Besides, the growth in test [13] is 79.7%; in test [14], 58.4%; in test [15] it was 29.8%; in [16] it was 38.5%; in test [17] it was -19.5% (active); in test [18], 32.9%. Besides, the values for the growth in test [19] and in test [20] were 50.1% and 38.5%, respectively.
`CNc1nnc2n(-c3ccccc3)c(=O)c3cnn(-c4ccccc4)c3n12`: the growth is 102% in test [1]; 85.7% in test [2]; 131% in test [3]; 103% in [4]; 98.2% in test [5]; 96.1% in [6]. The growth in test [7] was 78.8%; in test [8] it was 83.5%; in [9] it was 95.7%; in test [10], 79.1%; in test [11], 76.2%; in test [12], 51.3%. Besides, the growth was 73.1% in [13]; 110% in test [14]; 71.4% in [15]; 62.7% in [16]; 100% in test [17]; 95.4% in [18]. In addition, the growth in test [19] is 82.6%; in test [20] it was 103%.
With `CCCn1cc2c(=O)nc3sc(Cc4ccccc4)c(C)n3c2n1`, the growth in [1] was 104%; in [2] it was 77.5%; in [3], 112%; in test [4], 99.3%; in test [5] it was 119%; in test [6] it was 94.8%. For the same molecule, the growth in test [7] was 120%; in test [8], 99.7%; in [9], 88.3%; in test [10], 112%; in test [11] it was 106%; in test [12], 98%. Moreover, the growth was 97.6% in test [13]; 98% in test [14]; 93.2% in test [15]; 98.5% in [16]; 107% in [17]; 95% in [18]. For the same molecule, the growth in test [19] is 94%; in test [20], 123%.
For the molecule `O=C1/C(=C\c2ccc3nccnc3c2)SC(=S)N1CCc1ccc(O)cc1`, the growth in test [1] was 59.6%; in test [2], 96.9%; in test [3], 75.7%; in test [4], 88.7%; in [5] it was 93%; in test [6] it was 90.8%. Further, the growth was 105% in test [7]; 82.2% in test [8]; 81.9% in test [9]; 85.5% in test [10]; 78.3% in test [11]; 112% in [12]. The growth was 66% in test [13]; 94% in [14]; 99.3% in test [15]; 89.7% in test [16]; 98.7% in test [17]; 84.5% in test [18]. Besides, the growth is 79.4% in [19] and 103% in [20].
For the molecule `O=C(NCCCl)Nc1ncccc1OCc1ccccc1`, the growth in [1] was 105%; in [2], 103%; in test [3], 103%; in test [4], 101%; in [5], 108%; in test [6], 102%. Moreover, the growth in [7] is 99.9%; in [8] it was 106%; in [9] it was 107%; in test [10], 99.8%; in test [11] it was 95%; in [12], 94.5%. Further, the growth in [13] is 103%; in test [14] it was 103%; in [15], 110%; in test [16], 99%; in test [17] it was 95.9%; in test [18] it was 92.5%. The growth in test [19] is 102%; in test [20], 108%.
Turning to `Cc1cccc(/C=C2\CN(C(=O)OC(C)(C)C)C/C(=C\c3cccc(C)c3)C2=O)c1`, the growth in [1] is 106%; in [2], 5.44% (active); in test [3] it was 90.6%; in test [4] it was 98.8%; in test [5] it was 128%; in test [6] it was 94.1%. For the same molecule, the growth in [7] was 101%; in test [8] it was 104%; in test [9], 94.7%; in [10] it was 90.5%; in test [11] it was 76.2%; in [12] it was 46.5%. The growth was 74.7% in test [13]; 95.9% in test [14]; 63.6% in [15]; 89% in [16]; 101% in test [17]; 81.3% in [18]. Moreover, the results for the growth in test [19] and in test [20] were 47.1% and 104%, respectively.
